# FadD28 binding – M. tuberculosis FadD28 bisubstrate binding inhibition; inhibition, % at 12.5 µM; FadD28 bisubstrate probe binding, fluorescence polarization; hit rate 0.22% among 360,000; in the data active means inhibition above about 8.5%, passing the limit was not always enough
# Mtb UGM inh – blocks M. tuberculosis UGM enzyme; P9WIQ1; purified UGM, fluorescence polarization probe displacement; inhibition, % at 10 µM; hit rate 0.06% among 320,000; AID 504406; in the data active means inhibition above about 10%, passing the limit was not always enough
# Target sequence (P9WIQ1 whole entry, looked up): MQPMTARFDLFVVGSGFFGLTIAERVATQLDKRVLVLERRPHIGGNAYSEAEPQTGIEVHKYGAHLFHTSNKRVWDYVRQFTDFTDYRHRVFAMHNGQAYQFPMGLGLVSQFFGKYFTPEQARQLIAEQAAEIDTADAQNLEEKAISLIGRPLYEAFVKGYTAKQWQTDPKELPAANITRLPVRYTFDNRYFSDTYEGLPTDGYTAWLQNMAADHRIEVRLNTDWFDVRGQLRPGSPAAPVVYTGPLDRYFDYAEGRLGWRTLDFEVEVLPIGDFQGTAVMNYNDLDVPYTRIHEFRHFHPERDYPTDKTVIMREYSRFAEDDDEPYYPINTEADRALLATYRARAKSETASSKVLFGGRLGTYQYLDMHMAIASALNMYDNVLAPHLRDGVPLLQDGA
# Mtb hypoxia inh – reduces hypoxia-regulated biosensor signal in M. tuberculosis. hit rate 0.1% among 300,000. M. tuberculosis hypoxia-regulated fluorescent reporter, fluorescence. fluorescence inhibition, % (test concentration not listed); in the data active means fluorescence inhibition mostly above about 23%, no sharp cut-off; inactive means mostly below about 17%
# GDH-TPI inh – counter-screen for M. tuberculosis FBA inhibitors: GDH-TPI coupled enzymes. AID 588335. hit rate 1.2% among 360,000. inhibition, % at 4.8 µM. GDH-TPI coupled enzyme counterscreen, NADH absorbance; in the data active means inhibition above about 30%;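 further: 0% = DMSO wells and 100% = wells lacking the enzyme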
# Mtb FBA inh – Mtb fructose-bisphosphate aldolase inhibition; inhibition, % at 1 µM; hit rate 2.3% among 360,000; purified M. tuberculosis FBA, fluorescence read-out; in the data active means inhibition above about 27%;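 further: 0% = vehicle and 100% = reference inhibitor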
# Rv3671c protease – inhibits the M. tuberculosis serine protease Rv3671c; hit rate 0.048% among 320,000; P9WHR9; inhibition, % at 5.96 µM; in the data active means inhibition above about 38%;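 further: extracellular domain of Rv3671c used as enzyme; 0% = enzyme with DMSO and 100% = no enzyme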
# Active calls of the source: *; nt = no result given; + = active, no number. The list is not random: actives were taken first. Their share in the collection is about 3.5%.
SMILES,FadD28 binding,Mtb UGM inh,Mtb hypoxia inh,GDH-TPI inh,Mtb FBA inh,Rv3671c protease
COc1ccccc1NS(=O)(=O)c1cccc(C(=O)NN=C(C)c2ccncc2)c1,nt,nt,-2,nt,nt,nt
CCCOc1ccc(-c2c(C(=O)NN=Cc3cccs3)nnn2-c2nonc2N)cc1,nt,nt,7,nt,nt,nt
Cc1ccc(NC(=S)NNC(=O)c2ccc(N3CCOCC3)c([N+](=O)[O-])c2)cc1Cl,11*,-1,nt,21,-2,-1
Cc1c(CC(=O)NCCCO)c(=O)oc2cc3c(cc12)CCC(C)(C)O3,-1,0,-7,22,183*,5
Cc1ccnc(N/C=C(/NC(=O)c2ccccc2)C(=O)N/N=C\c2ccc(F)cc2)n1,-1,0,nt,54*,2,6
COc1ccccc1C1/C(=C(/O)c2ccccc2)C(=O)C(=O)N1CC(C)O (stereo not given),10*,-1,nt,12,5,-5
COc1ccc(CNC(=O)C2CC=CC3CCN(Cc4ccccc4)C(=O)C32)cc1 (stereo not given),nt,nt,7,nt,nt,nt
CCOC(=O)c1ccc(NC(=S)NNC(=O)C2(C)CC2(Cl)Cl)cc1 (stereo not given),15*,2,7,12,-3,-6
COc1cc(/C=N/Nc2ccc(C(=O)O)cc2)cc(OC)c1OC,-1,-1,nt,41*,-1,-3
CCN(Cc1ccccc1)c1ccc(/C=N/NC(=O)c2cccc(S(=O)(=O)N3CCOCC3)c2)cc1,0,0,nt,43*,4,4
COc1cc2c(cc1O)CC[n+]1cc3c(OC)c(OC)ccc3cc1-2,0,3,8,33*,-4,-1
COc1cc(/C=N/Nc2nc(N3CCCC3)nc(N3CCCC3)n2)ccc1O,-1,-1,nt,35*,5,1
COc1ccc(C=NNC(=O)c2ccccc2)cc1COc1ccccc1,nt,nt,2,nt,nt,nt
COCC(=O)N1CCCC(C(=O)c2ccc3c4c(cccc24)CC3)C1 (stereo not given),-1,2,-3,39*,27,-2
CC(C)NC(=O)Nc1cccc2c1OC(CN(C)C(=O)NC1CCCCC1)C(C)CN(C(C)CO)C2=O (stereo not given),nt,nt,-3,nt,nt,nt
Cc1cc(=O)oc2cc3c(cc12)CCCN3,1,-2,0,17,+,4
COc1cc(C(C)=NNC(=O)c2ccc(CSc3nncn3C)cc2)cc(OC)c1OC,nt,nt,0,nt,nt,nt
COC(=O)c1cnn(-c2ccc(F)cc2F)c1/C=N/NC(N)=S,-2,0,nt,36*,-1,7
CC(=O)Nc1ccccc1NS(=O)(=O)c1ccccc1[N+](=O)[O-],0,0,2,2,2,3
CC(=O)c1ccc(-c2cccs2)s1,-2,-4,-7,10,+,15
O=c1oc(-c2ccc(O)c(O)c2)cc2cc(O)cc(O)c12,12*,nt,nt,32*,11,-11
Cn1nc(C(=O)OCc2ccccc2F)c2ccccc2c1=O,-1,-2,-6,-4,1,9
CCC(CO)Oc1cc(NCc2ccc(Cl)c(Cl)c2)c2ncn(C(C)C)c2c1 (stereo not given),nt,nt,6,nt,nt,nt
Cc1c(N2C(=O)/C(=C/c3ccc(N(C)C)cc3)N(C)C2=S)c(=O)n(-c2ccccc2)n1C,0,nt,40*,9,-19,nt
O=C1CC2(CCN(C(=O)COc3ccccc3)CC2)Oc2ccccc21,-4,-2,8,8,7,-3
SMILES,FadD28 binding,Mtb UGM inh,Mtb hypoxia inh,GDH-TPI inh,Mtb FBA inh,Rv3671c protease
ON=C(c1ccc(Cl)cc1)C1CC1c1ccccc1 (stereo not given),nt,nt,14,nt,nt,nt
O=C(C=Cc1ccc(F)cc1)NC(=S)N1CCOCC1,nt,nt,9,nt,nt,nt
O=C(NC1CCCCCC1)c1cc2c(=O)n3ccccc3nc2s1,-3,3,-9,18,+,-8
CC1(C)Oc2ccc(C(=O)NN=Cc3ccc(O)cc3)cc2NC1=O,nt,nt,3,nt,nt,nt
COc1cc(/C=N/NC(=S)Nc2cccc(C(=O)O)c2)ccc1O,-6,3,nt,32*,4,-15
CN(CC(=O)OCC(=O)NC(=O)c1cccn1C)S(=O)(=O)c1ccc(Cl)cc1,-3,2,nt,7,193*,-5
Cc1cc(C(F)(F)F)c2c(N)c(C(=O)NC3CC3)sc2n1,1,1,-1,14,4,1
COc1ccc(C2/C(=C(/O)c3ccc(C)cc3)C(=O)C(=O)N2c2ccccn2)cc1OC (stereo not given),0,3,-1,32*,0,2
CC(C)(C)OC(=O)NCCCCC(NC(=O)c1nc[nH]c1C(=O)N1CCN(c2ccccc2)CC1)C(=O)OC(C)(C)C (stereo not given),nt,nt,-15,nt,nt,nt
O=C1c2cc(O)c(O)cc2OC(c2ccc(O)c(O)c2)C1O (stereo not given),-3,nt,17,32*,-6,nt
COc1ccc2sc(-c3ccc(S(C)(=O)=O)cc3)c(C(=O)NCCCN3CCCC3=O)c2c1,1,nt,0,32*,5,2
COc1ccc(N2CCN(C(=O)COc3ccc4c(C)cc(=O)oc4c3C)CC2)cc1,-3,3,-2,5,3,-2
O=C(NN=CCCc1ccccc1)c1ccc(CN2c3cccc4cccc(c34)S2(=O)=O)cc1,nt,nt,5,nt,nt,nt
C/C(=N\NC(=O)c1ccc(N2CCCC2=O)cc1)c1ccc(O)cc1O,-2,-1,nt,33*,3,23
COc1ccc(/C=C(\C#N)c2nc3ccc(C)cc3[nH]2)cc1Oc1ccc(C(F)(F)F)cc1[N+](=O)[O-],1,2,6,9,0,-3
COC(=O)C1=CC(C(=O)OC)C2C3=C(C(=O)C2(C)C)C(C)n2c(=O)n(-c4ccccc4)c(=O)n2C3C1 (stereo not given),nt,nt,11,nt,nt,nt
COc1ccc(-c2cc(=O)c3ccccc3o2)cc1,-5,2,nt,32*,+,-6
NC(=O)c1ccccc1NC(=O)Nc1cccc(Cl)c1,-4,-1,4,-2,4,8
O=c1c(=Cc2cc([N+](=O)[O-])cc([N+](=O)[O-])c2O)sc2nc3ccccc3n12,nt,nt,10,nt,nt,nt
O=C(CNc1ccccc1)NN=Cc1ccc2c(c1)OCCO2,nt,nt,7,nt,nt,nt
Cc1cccc(NC(=O)CN2C(=O)S/C(=C\c3cccn3-c3cccc(C(=O)O)c3)C2=O)c1,62*,0,7,6,-1,-25
BrC(/C=C\c1ccccc1)=N/Nc1nc(N2CCOCC2)nc(N2CCOCC2)n1,0,-1,nt,45*,-3,-3
O=C(C1=CC(c2ccccc2)CC(OCc2ccc(CO)cc2)O1)N1CCN(Cc2ccccc2)CC1 (stereo not given),nt,nt,6,nt,nt,nt
CCNc1cc2oc(=O)c(CN3CCOCC3)c(C)c2cc1C,-4,0,6,20,+,1
O=C1C=C(c2ccc3c(c2)oc2ccccc23)CC(c2ccc(Cl)cc2)C1 (stereo not given),nt,nt,2,nt,nt,nt
O=C(O)c1ccc2c(c1)[C@@H]1C=CC[C@@H]1[C@H](c1ccccn1)N2,19*,1,8,4,3,28
Cc1c(NC(=S)NN=C/C=C/c2ccc([N+](=O)[O-])cc2)c(=O)n(-c2ccccc2)n1C,nt,nt,1,nt,nt,nt
